Screening results deposited in PubChem BioAssay by National Center for Advancing Translational Sciences (NCATS).
Most compounds without a hit are left out; they make up all but 2.3% or so of the library.
Tau fibril ThT: tau fibrillization inhibition (ThT binding). P10636. recombinant tau K18 P301L, heparin-induced fibrillization, ThT fluorescence. Potency, µM (titrated, usually from 57.4 µM), inactives show top-dose activity, negative = inhibition, most hits filed as inhibitors. 2.1% of 270,000 active. AID 1460; also: potency is read from the fitted curve at half-maximal effect; nearly all actives have a fitted effect of over 55% in size
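K18 P301L tau (15 uM + 0.24 uM Alexa 594-tagged), heparin 20 uM, NaOAc pH 7, 6 h 37 C; ThT 30 uM, 1 h RT, ex 450/em 510 nm.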
Tau FP inhib: inhibitors of human tau fibril formation; K18 P301L tau heparin fibrillization, Alexa594 FP, 6 h; Potency, µM (doses to about 57.7 µM), inactives show at the highest dose activity, negative = inhibition, usual class: inhibitors; 0.39% of 280,000 active; also: potency is read from the fitted curve at half-maximal effect; nearly all actives have a fitted effect of over 55% in size
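Read-out: fluorescence polarization of Alexa 594-labeled tau (0.24 uM), 555 nm excitation, 632 nm emission. Mixtures held 15 uM unlabeled K18 P301L, compound and 20 uM heparin, pH 7 acetate buffer, incubated 6 hr at 37 C.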
USP1 inh: USP1/UAF1 (human) deubiquitinase inhibition; O94782; 0.23% of 390,000 active; AID 743255; recombinant USP1/UAF1, Ub-Rhodamine cleavage fluorescence; Potency, µM (highest dose often 57.1 µM), inactives show at the highest dose activity change, negative = inhibition, hits mostly inhibitors; also: potency is read from the fitted curve at half-maximal effect; nearly all actives have a fitted effect of over 60% in size
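In this screen, compounds sit with the deubiquitinase complex (1nM) for 15 min at room temperature before Ub-Rho is added at 150nM final. Fluorescence rise is then followed for 6 reads every 60 seconds.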
Coupling enz: counter-screen for Giardia aldolase inhibitors: coupling enzyme system. coupling enzyme system counterscreen, AmpLite Red fluorescence. activity change, negative = inhibition, % at 58.2 µM, hits read low. 0.67% of 290,000 active; in the data active = activity change below about -30%
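Fluorescence at 525 nm excitation and 598 nm emission measured inhibition of the coupled detection system without aldolase. Compounds (at 57.5 uM final) were preincubated 10 min at room temperature with coupling enzyme reagent before a 20 min substrate/AmpLite Red step.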
Tau fluor cs: counter-screen for tau fibril formation inhibitors; tau K18 P301L Alexa594 fluorescence, heparin fibrillization; Potency, µM (titrated, usually from 57.7 µM), inactives show at the top dose activity change, negative = decrease; 0.93% of 280,000 active; also: potency is read from the fitted curve at half-maximal effect; nearly all actives have a fitted effect of over 55% in size
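Human tau K18 P301L (15 uM unlabeled, 0.24 uM Alexa 594-labeled) in 100 mM sodium acetate pH 7 with 20 uM heparin, 6 hr at 37 C. ThT 30 uM added, 1 hr ambient; Alexa 594 FP and total fluorescence read at 555/632 nm.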
* hit, by the source's call; ? = inconclusive; · = no result shown; [ ] = another dose, or the depositor's remark. Unless noted, calls follow the shape of the dose curve; as a rule, active = well fitted curve in the direction sought with a large enough effect; inconclusive = small, poorly fitted or top-dose-only effect, or another doubt; inactive = no such curve, though single readings can be large; an effect the other way counts as inactive or inconclusive. % is scaled to controls: 0 for no effect and ±100 for the full control effect.

SMILES	Tau fibril ThT	Tau FP inhib	USP1 inh	Coupling enz	Tau fluor cs
Cc1nc2cnc(N(C)C)nc2n(-c2ccccc2)c1=O	·	·	·	4	·
Cc1nn2c(=O)cc(COC(=O)c3ccccc3NC(=O)c3cccs3)nc2s1	7%	6%	-1%	·	14%
CCOC(=O)C1=C(C)N=c2s/c(=C\c3ccncc3)c(=O)n2C1c1ccc2c(c1)OCO2 (configuration not stated)	25µM*	?	-17%	0	?
CN(C)c1ccc(N=Nc2ccc(S(=O)(=O)O)cc2)c2ccccc12	5µM*	2%	-25%	5	?
O=C(/C=C/Nc1cccc([N+](=O)[O-])c1)c1cccs1	4.5µM*	3%	-17%	-7	?
CCNC(=O)Oc1ccc[nH]c1=O	?	?	-15%	-63*	-12%
COc1ccc(CCNC(=O)Cn2c(=O)nc(-c3ccccc3)c3ccccc32)cc1OC	3%	12%	-15%	·	15%
CCCNC(=O)OC[C@@H]1O[C@H](CCO/N=C\[C@@H](OC)[C@H](C)/C=C\CC(=O)OC)C=C[C@@H]1Oc1ccc(OC)cc1	-7%[11.5 µM]	5%[11.6 µM]	·	5	-14%[11.6 µM]
COc1ccc(NC(=O)CSc2nnc(N)s2)cc1	1%	2%	-24%	1	-4%
CCCCC1=CC2=C(c3ccco3)C(=O)C(C)(OC(=O)c3ccc(OC)cc3)C(=O)C2=CN1C1CC1 (configuration not stated)	?	1%[11.6 µM]	5%	-2	-1%[11.6 µM]
O=C1c2ccccc2C(=O)C1c1ccc(Cl)cc1	·	·	-6%	·	·
COC1=C(OC)C(=O)c2ccccc2C1=O	13µM*	?	·	·	-23%
Oc1ccc(Br)cc1C=Nc1ccc(Cl)cc1	-5%	-4%	?	2	-5%
CCc1ccc(NCc2cc3cc(OC)c(OC)cc3n(CC(=O)Nc3cc(C)ccc3C)c2=O)cc1	11%	16%	?	·	?
CN1CCN(c2ccc(S(=O)(=O)N3CCCCC3)cc2NC(=O)/C=C/c2ccc(Cl)c([N+](=O)[O-])c2)CC1	·	·	-10%	·	·
COc1ccc(S(=O)(=O)N2CCN(c3ccc(Cl)c(Cl)c3)CC2)c2ccccc12	2%	?	-22%	·	-19%
Clc1ccc(C2Nc3cccc4cccc(c34)N2)c(Cl)c1	·	·	-26%	·	·
CC(/C=C1\SC(=S)N(NS(=O)(=O)c2ccccc2)C1=O)=C\c1ccccc1	10µM*	?	?	4	-29%
CCc1ccccc1NC(=O)c1nnn(-c2ccc(F)cc2)c1C	-14%	-6%	-26%	·	-25%
O=c1c(O)c(-c2ccc(O)cc2O)oc2cc(O)cc(O)c12	13µM*	?	·	-1	28µM*[quencher]
COc1cc(/C=N/NC(=S)NC2CC3CC2C2C=CCC32)ccc1O (configuration not stated)	?	13%	?	0	11µM*[quencher]
O=C(/C(=C/O)N=Nc1cccc(C(F)(F)F)c1)c1ccccc1	?	-12%	-23%	6	-23%
COC(=O)c1cc(NC(=O)Nc2cccc(Cl)c2)ccc1Cl	?	7.9µM*	-17%	-2	7.9µM*[quencher]
CC1(OC(=O)CCc2ccccc2)C(=O)C=C2C=C3CCCN3C=C2C1=O (configuration not stated)	3.5µM*	?	?	-19	-24%[11.6 µM]
N[C@H](CCC(=O)N[C@H](CSN=O)C(=O)NCC(=O)O)C(=O)O	22µM*	?	·	1	-22%
COc1ccc(C2=CC3=C(Br)C(=O)C(C)(OC(=O)CCc4ccccc4)C(=O)C3=CO2)cc1 (configuration not stated)	-2%	5%	·	0	-5%
Cc1[nH]c2ccccc2c1CCN(Cc1cccs1)C(=S)Nc1ccccc1	-10%	10%	-9%	-5	11µM*[quencher]
C[C@]12CC[C@@H]3c4ccc(O)cc4CC[C@H]3[C@@H]1CC[C@H]2O	-7%	-1%	·	2	-7%
